# Data: PubChem BioAssay (NCI)
# Compounds without any hit were thinned out: in the full panel of roughly 83,000, 20% have a hit.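 Negative percent growth values reflect cell death: -40 means 40% of the cells present at the start died, and -100 means all died.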 Values without a mark were called inactive. Calls of active or inactive are those of the source. The calls were made as follows: active = growth percent below 10; inactive = the rest.
# Assays:
# Experiment in all cases: NCI-60 one-dose screen, 48 h (100 = growth as untreated, 0 = no growth, -100 = all killed)
# Conditions in all cases: 10 µM
# [1] = test system: HT29 colon
# [2] = test system: SNB-75 CNS
# [3] = test system: SNB-19 CNS
# [4] = test system: U251 CNS
# [5] = test system: PC-3 prostate
# [6] = test system: SK-MEL-5 melanoma
# [7] = test system: UACC-62 melanoma
# [8] = test system: LOX IMVI melanoma
# [9] = test system: SK-MEL-28 melanoma
# [10] = test system: SK-MEL-2 melanoma
SMILES,growth [1],growth [2],growth [3],growth [4],growth [5],growth [6],growth [7],growth [8],growth [9],growth [10]
CCOC(=O)C(=Cc1ccc(Br)cc1)C(=O)OCC,-64% (active),12.7%,63.1%,-46% (active),-30.4% (active),-47.9% (active),-72.6% (active),-85.7% (active),-74.5% (active),-61.5% (active)
C#Cc1ccc(-n2c(/C=C/c3ccc(Cl)c(F)c3)nc3ncccc3c2=O)cc1,-53.5% (active),-64.7% (active),22%,-53.9% (active),2.16% (active),-97.5% (active),-55.9% (active),-57% (active),-8.26% (active),-60.2% (active)
COc1ccc2c(c1)nc(N)c1c3cccnc3cn21,-5.58% (active),42%,35.9%,12.7%,20.6%,-38.1% (active),16%,35.1%,62.6%,53.2%
Nc1ccc2c(c1)C1(CCC2)NC(=O)NC1=O (stereo not given),104%,90.2%,96.6%,91.5%,92%,98.6%,106%,97.7%,113%,99.7%
C#Cc1ccc(-n2c(/C=C/c3ccc4ccccc4n3)nc3ncccc3c2=O)cc1,-61.4% (active),-59.2% (active),-0.995% (active),-57.6% (active),-28.6% (active),-98.2% (active),-65.3% (active),-50.8% (active),-52.8% (active),-67% (active)
CCN(CC)CCSCCCNc1c2ccc(Cl)cc2nc2ccc(OC)cc12,-58.1% (active),-97.8% (active),-38.4% (active),-70.6% (active),-30.3% (active),-99.1% (active),-72.9% (active),-80% (active),-67% (active),-77.5% (active)
Cc1ccc(N=Nc2c(N)nc(N)[nH]c2=O)cc1C,93%,104%,110%,103%,95.7%,101%,109%,96%,115%,100%
COc1cc2cc3c(nc2cc1OC)CCN3Cc1ccc(NC(=O)Nc2ccc(F)cc2F)cc1,103%,86.4%,76.8%,91.8%,68.8%,86.1%,69%,88.6%,95.7%,88.2%
C[C@]12CC[C@@H]3c4ccc(O)cc4C[C@@H](O)[C@H]3[C@@H]1CC[C@@H]2O,102%,87.8%,108%,96.1%,90.2%,96%,97.1%,97.3%,117%,110%
C#Cc1ccc(-n2c(/C=C/c3ccc4ccccc4c3)nc3ncccc3c2=O)cc1,0.964% (active),47.3%,75.3%,43.2%,13.7%,-90.3% (active),26.7%,-39% (active),58.8%,-33.2% (active)
CC12O[C@H](C[C@@H](O)[C@H]1O)n1c3ccccc3c3c4c(c5c6ccccc6n2c5c31)C(=O)N(CCCN)C4=O,11.3%,49.8%,26.9%,14.8%,34%,40.6%,47.8%,1.96% (active),92.1%,50.3%
COc1ccc(/C(=C2\O[C@@H]([C@H]3COC(C)(C)O3)[C@H]3OC(C)(C)O[C@@H]23)c2cc(OC)c(OC)c(OC)c2)cc1O,107%,6.11% (active),47.4%,46.2%,30.6%,59.6%,93.2%,36.9%,59.6%,103%
N=C(N)c1ccc(-c2ccc(-c3cccs3)o2)cc1,-26.5% (active),40.6%,73.7%,12.4%,50.5%,44.6%,67.7%,12.2%,47.6%,-7.14% (active)
COc1cc(/C=C2\Oc3cc(OCC(=O)c4ccccc4)ccc3C2=O)cc(OC)c1OC,112%,104%,118%,90.1%,85.2%,98.7%,96.7%,98.5%,108%,122%
O=[N+]([O-])c1ccc(N/N=C/c2cccc3ccccc23)nc1,97.1%,93.2%,99.2%,93%,90.7%,100%,91.4%,97.1%,111%,103%
Nc1ncn([C@@H]2O[C@H](CO)[C@@H](O)[C@H]2O)c(=O)n1,19.9%,20.3%,46.6%,19.6%,31%,48.3%,12.5%,-9.93% (active),34.8%,-21.5% (active)
CCOC(=O)N/N=C\C(C)=N\NC(=O)OCC,98%,92.1%,98.5%,92.7%,93%,109%,99.3%,96.2%,103%,111%
COc1ccc(OC)c(NC(=O)c2sc3nc4c(cc3c2N)C(=O)CCC4)c1,106%,87.2%,82.2%,94.5%,80.4%,66%,75.3%,90.8%,83.7%,94.1%
